Experimental data published in PubChem BioAssay (NCI).
About 83,000 compounds went through this panel and 20% of them were active in at least one assay; those are over-represented in the sample as a whole.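 Compound tested at a single concentration for 48 hours in 96-well plates; a percent growth value below 10 was scored as active.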 Values without a mark were called inactive. The source made the active and inactive calls.

These compounds were tested on SK-MEL-5 melanoma (assay: NCI-60 one-dose screen, 48 h (100 = growth as untreated, 0 = no growth, -100 = all killed)). Settings: 10 µM.
Work on `O=C(O)c1ccccc1NCc1ccco1` yielded a growth of 100%.
`C/C(=C\c1cc(Cl)ccc1OCC(=O)O)[N+](=O)[O-]` gave a growth of 111%.
In the case of `CSC[C@H](NC(=O)COc1cccc2cnccc12)C(=O)NC(Cc1ccccc1)C(O)C(=O)N1CSC[C@H]1C(=O)NC(C)(C)C` (stereo partly specified), the growth is reported as 102%.
`CCOC(=O)CCCC(=O)OCC` showed a growth of 106%.
In the case of `CC(C)=C(NC(=O)c1ccccc1)C(=O)O`, the growth is reported as 99%.
In the case of `CN(C)C(C)(C)CC(C)(C)C`, the growth is reported as 105%.
In the case of `O=c1cc(-c2ccccc2)[nH]c2c1CCCC2`, the growth is reported as 7.3% (active).
In the case of `CC1(c2ccccc2)NC(=O)NC1=O` (stereo unspecified), the growth is reported as 108%.
`CCCNC(=O)c1ccc(S(N)(=O)=O)cc1` was tested, and the growth was 101%.
`COC(=O)c1[nH]c(=O)c(C#N)c(C(=O)OC)c1C(=O)c1ccccc1` gave a growth of 100%.
For `O=C(O)[C@@H]1[C@H]2C[C@H]3c4[nH]c5ccccc5c4CCN3C[C@@H]2CC[C@@H]1O`, the growth was 111%.
`CCCCOC(OCCCC)c1ccccc1` showed a growth of 103%.
With `CC1(O)OC(COc2ccc(Cl)cc2)COC1O` (stereo unspecified) the growth was 101%.
With `CNc1nc(NC)c2cn[nH]c2n1` the growth was 97.8%.
With `CC(C)=NNc1ccc([N+](=O)[O-])cc1[N+](=O)[O-]` the growth was 102%.
`CC(=O)CC(=O)N(C)C` was tested, and the growth was 93.7%.
For `Nc1ccc(N=Nc2ccc(S(=O)(=O)O)cc2)c2ccccc12`, the growth was 94.4%.
`COc1cc(OC)c2ccc(=O)oc2c1` gave a growth of 107%.
Work on `c1ccc(Sc2ccccc2)cc1` yielded a growth of 104%.
`Cc1ccc(/C=C2\SC(=S)N(c3ccc(F)cc3)C2=O)o1` gave a growth of 88.2%.
With `COc1ccc2c(NCCCCCCCCNc3c4ccccc4nc4cc(OC)ccc34)c3ccccc3nc2c1` the growth was -100% (active).
`O=C(NCCNC(=O)c1ccc(Cl)cc1Cl)c1ccc(Cl)cc1Cl` gave a growth of 98.5%.
`CC1C(=O)c2ccccc2CC1C(=O)O` (stereo unspecified) showed a growth of 100%.
`Cc1nc2ccccc2c2nnc(SCC(=O)N(Cc3ccccc3)c3ccccc3)n12` showed a growth of 45.1%.
`O=S(=O)(O)c1ccc(O)c2ccccc12` showed a growth of 114%.
`O=C1Cc2ccccc2C(=O)O1` was tested, and the growth was 105%.
`Nc1nc(OCc2ccccc2)c2[nH]cnc2n1` gave a growth of 94%.
`Cc1c(C(=O)O)c(=O)n(-c2ccccc2)n1C` was tested, and the growth was 113%.
With `COc1cc(/C=C/C(=O)c2ccccc2)cc(OC)c1OC` the growth was 76.1%.
`O=[N+]([O-])c1ccc(-c2noc(-c3cccs3)n2)cc1` showed a growth of 83.5%.
`CC(=O)OCC1OC(OC2=C(CC=C(C)C)C(=O)c3ccccc3C2=O)C(OC(C)=O)C(OC(C)=O)C1OC(C)=O` (stereo unspecified) was tested, and the growth was 4.66% (active).
With `CCCCC/C=N/Nc1nc(C)cc(=O)[nH]1` the growth was 104%.
`[O-][N+](=Nc1cccc(Cl)c1)c1cccc(Cl)c1` gave a growth of 95.9%.

What follows are compounds tested on UACC-62 melanoma in the same assay as above. Settings: 10 µM unless noted.
`O=C(O)c1ccccc1NCc1ccco1` was tested, and the growth was 101%.
Compound `C/C(=C\c1cc(Cl)ccc1OCC(=O)O)[N+](=O)[O-]` has a growth of 109%.
`CSC[C@H](NC(=O)COc1cccc2cnccc12)C(=O)NC(Cc1ccccc1)C(O)C(=O)N1CSC[C@H]1C(=O)NC(C)(C)C` (stereo partly specified) gave a growth of 98.3%.
With `COC1=CC(=O)c2nc(Cl)ccc2C1=O` the growth was 17.4%.
For `CCOC(=O)CCCC(=O)OCC`, the growth was 102%.
For `N#Cc1ccc(NC(=O)Nc2cccc(C#N)c2)cc1`, the growth was 93.7%.
`Cc1cc2nc(CC(=O)c3cccc([N+](=O)[O-])c3)c(=O)[nH]c2cc1C` was tested, and the growth was 65%.
With `COc1cc(C(=O)N/N=C/c2cccc([N+](=O)[O-])c2)cc(OC)c1OC` the growth was 50.5%.
`CN(C)C(C)(C)CC(C)(C)C` gave a growth of 105%.
For `O=c1cc(-c2ccccc2)[nH]c2c1CCCC2`, the growth was 35.2%.
`CC1(c2ccccc2)NC(=O)NC1=O` (stereo unspecified) gave a growth of 100%.
`CCCNC(=O)c1ccc(S(N)(=O)=O)cc1` was tested, and the growth was 109%.
`COC(=O)c1[nH]c(=O)c(C#N)c(C(=O)OC)c1C(=O)c1ccccc1` showed a growth of 88.6%.
`O=C(O)[C@@H]1[C@H]2C[C@H]3c4[nH]c5ccccc5c4CCN3C[C@@H]2CC[C@@H]1O` was tested, and the growth was 99.4%.
For `CCCCOC(OCCCC)c1ccccc1`, the growth was 97.2%.
`CC1(O)OC(COc2ccc(Cl)cc2)COC1O` (stereo unspecified) showed a growth of 89.8%.
Compound `CNc1nc(NC)c2cn[nH]c2n1` has a growth of 102%.
For `CC(C)=NNc1ccc([N+](=O)[O-])cc1[N+](=O)[O-]`, the growth was 65.1%.
`CC(=O)CC(=O)N(C)C` was tested, and the growth was 88.8%.
In the case of `Nc1ccc(N=Nc2ccc(S(=O)(=O)O)cc2)c2ccccc12`, the growth is reported as 90.7%.
For `COc1cc(OC)c2ccc(=O)oc2c1`, the growth was 95.5%.
`c1ccc(Sc2ccccc2)cc1` showed a growth of 101%.
Compound `Cc1ccc(/C=C2\SC(=S)N(c3ccc(F)cc3)C2=O)o1` has a growth of 85.2%.
`COc1ccc2c(NCCCCCCCCNc3c4ccccc4nc4cc(OC)ccc34)c3ccccc3nc2c1` was tested, and the growth was -100% (active).
Compound `O=C(NCCNC(=O)c1ccc(Cl)cc1Cl)c1ccc(Cl)cc1Cl` has a growth of 91.1%.
In the case of `CC1C(=O)c2ccccc2CC1C(=O)O` (stereo unspecified), the growth is reported as 116%.
Compound `Cc1nc2ccccc2c2nnc(SCC(=O)N(Cc3ccccc3)c3ccccc3)n12` has a growth of 84.7%.
Work on `CCCCC(O)c1ccccc1` (stereo unspecified) yielded a growth of 108%.
Work on `O=S(=O)(O)c1ccc(O)c2ccccc12` yielded a growth of 101%.
`O=C1Cc2ccccc2C(=O)O1` was tested, and the growth was 106%.
For `Nc1nc(OCc2ccccc2)c2[nH]cnc2n1`, the growth was 86.1%.
`Cc1c(C(=O)O)c(=O)n(-c2ccccc2)n1C` showed a growth of 108%.
`COc1cc(/C=C/C(=O)c2ccccc2)cc(OC)c1OC` was tested, and the growth was 54.9%.
For `O=[N+]([O-])c1ccc(-c2noc(-c3cccs3)n2)cc1`, the growth was 76.6%.
For `CC(=O)OCC1OC(OC2=C(CC=C(C)C)C(=O)c3ccccc3C2=O)C(OC(C)=O)C(OC(C)=O)C1OC(C)=O` (stereo unspecified), the growth was -23.8% (active).
For `CCCCC/C=N/Nc1nc(C)cc(=O)[nH]1`, the growth was 102%.
For `[O-][N+](=Nc1cccc(Cl)c1)c1cccc(Cl)c1`, the growth was 87.5%.
Work on `COc1ccc(-c2cc3c(nn2)-c2ccccc2C3=O)cc1` yielded a growth of 84.7%.
